# Biological target: Calcium/calmodulin-dependent protein kinase type II subunit alpha (Homo sapiens) (UniProt Q9UQM7)
# Settings: at 0.1 µM
# 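Note: reported values are averages (mean inhibition of CAMK2A).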
# Calcium/calmodulin-dependent protein kinase type II subunit alpha (Homo sapiens), sequence (Q9UQM7 whole entry): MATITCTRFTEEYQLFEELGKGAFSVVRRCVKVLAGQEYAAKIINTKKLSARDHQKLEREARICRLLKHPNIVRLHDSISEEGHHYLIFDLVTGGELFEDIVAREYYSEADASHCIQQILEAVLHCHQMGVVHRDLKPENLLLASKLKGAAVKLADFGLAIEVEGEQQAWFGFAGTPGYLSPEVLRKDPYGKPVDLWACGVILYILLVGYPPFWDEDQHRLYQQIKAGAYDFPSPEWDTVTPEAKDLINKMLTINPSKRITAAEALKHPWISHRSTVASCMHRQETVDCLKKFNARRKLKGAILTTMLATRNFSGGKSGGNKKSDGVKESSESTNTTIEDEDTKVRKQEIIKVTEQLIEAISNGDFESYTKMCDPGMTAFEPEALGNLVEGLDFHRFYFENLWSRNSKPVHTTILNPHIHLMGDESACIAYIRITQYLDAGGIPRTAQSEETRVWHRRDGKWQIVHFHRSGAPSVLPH
row,SMILES,inhibition
1,Nc1nonc1-c1nc2cnccc2n1C1CCCCC1,-2.67%
2,COc1cc2c(cc1Nc1nc(Nc3ccsc3C(N)=O)c3cc[nH]c3n1)N(C(=O)CN(C)C)CCC2,-4.48%
3,CCn1c(-c2nonc2N)nc2c(C#CC(C)(C)O)nc(O[C@@H](CN)c3ccccc3)cc21,-1.19%
4,NS(=O)(=O)c1ccc(-c2ccc3c(NC(=O)C4CC4)n[nH]c3c2)cc1,3.17%
5,CCn1c(-c2nonc2N)nc2c(C#CC(C)(C)O)ncc(OC[C@@H]3CCCN3)c21,1.28%
6,Cc1cc(-c2ccco2)cc(C)c1/C=C/c1cncc(-c2nn[nH]n2)c1,1.37%
7,CCn1c(-c2nonc2N)nc2c(C#CCN)ncc(OCCCN)c21,-2.48%
8,Fc1ccc(-c2ncn(C3CCNCC3)c2-c2ccnc(Oc3ccccc3)n2)cc1,-0.23%
9,NC(=O)c1sc(-n2cnc3cc(C(F)(F)F)ccc32)cc1OCc1ccccc1Br,2.4%
10,NS(=O)(=O)c1ccc(N/C=C2\C(=O)Nc3ccc4ncsc4c32)cc1,2.56%
11,COc1cc(C=NNc2ncnc3c2cnn3Cc2ccccc2)ccc1O,-5%
12,CCn1c(-c2nonc2N)nc2c(C#CC(C)(C)O)ncc(OCC3CCNCC3)c21,3.5%
13,COc1cccc(COc2cc(-n3cnc4ccccc43)sc2C(N)=O)c1,0.37%
14,COc1cccc(-n2ncc3c(N/N=C/c4ccncc4)ncnc32)c1,4.53%

# From ChEMBL document CHEMBL1961873, “Compounds: GSK PKIS; Assays: Nanosyn kinase panel” (2012)
